# Compounds with a hit are over-represented: about 3.7% of the library has one in this group of screens.
# NLRP3 yeast inh: inhibitors of NALP3 inflammasome in yeast; Yeast reconstituted NLRP3/ASC/caspase-1, beta-gal luminescence, 24 h; inhibition, % at 10 µM; 0.39% of 330,000 active;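 active means inhibition of 50% or more; inactive means inhibition below 50%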;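 further: plate controls were induced DMSO wells for no effect and uninduced yeast grown without galactose for full effect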
# TIM10 inh: inhibits growth of TIM10 yeast strain; S. cerevisiae TIM10 strain growth, BacTiter-Glo luminescence, 24 h; inhibition, % at 10 µM; 1.4% of 330,000 active; AID 463195;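 active means inhibition of 40% or more at the single tested concentration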;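 further: wild-type TIM10 isogenic control strain grown at permissive 25 °C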
# tim23-1 inh: tim23-1 yeast growth inhibition. inhibition, % at 20 µM. 1.3% of 330,000 active. S. cerevisiae tim23-1 growth, BacTiter-Glo luminescence, 24 h;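 active means growth inhibition of the mutant yeast at or above 50%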;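 further: temperature-sensitive mutant grown at 25 °C; plate controls were DMSO-treated mutant yeast for no effect and medium wells lacking yeast for full effect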
# tim10-1 inh: inhibits growth of tim10-1 mutant yeast. S. cerevisiae tim10-1 ts strain growth, BacTiter-Glo, 24 h. inhibition, % at 20 µM. 2.2% of 330,000 active;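 active means inhibition of at least 40%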;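 further: mutant grown at 25 °C; 0% = DMSO wells with yeast and 100% = wells holding no yeast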
# PfHsp90 set2: growth inhibition of yeast expressing Plasmodium Hsp90 | 0.32% of 310,000 active | S. cerevisiae expressing PfHsp90, BacTiter-Glo ATP, 48 h; yeast lacking PDR1 and PDR3 efflux regulators | AID 504621 | inhibition, % at 9.4 µM;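 active means every replicate shows inhibition above about 80%, whatever the replicate mean, limit read from the data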;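 further: 0% = DMSO neutral controls and 100% = 20 µM radicicol positive controls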
# tim10-1 conf: confirmation of tim10-1 mutant yeast growth inhibitors; shares compounds with tim10-1 inh; 56% of 7,400 active; AID 463213; S. cerevisiae tim10-1 ts strain growth, BacTiter-Glo, 24 h; inhibition, % at 20 µM;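 active means inhibition of yeast growth at or above a set limit in either of two repeat tests at 20 µM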;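 further: tim10-1 mutant grown at permissive 25 °C to find synthetic lethal compounds; 0% = DMSO yeast wells and 100% = medium wells without yeast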
# * marks the source's active call; other numbers are inactive results; . = not tested or not shown; ! = a repeat was not active.
SMILES,NLRP3 yeast inh,TIM10 inh,tim23-1 inh,tim10-1 inh,PfHsp90 set2,tim10-1 conf
COCC(=O)N1CCC(Oc2ccc(C(=O)N3CCCCC3COC)cc2)CC1 (stereo not given),10.5,4.3,3.5,-11.2,-25.8,.
Cc1nc(CN2CCN(S(=O)(=O)c3c(Cl)cc(Br)cc3Cl)CC2)cs1,18.0,32.8,45.2,48.7*,.,43.7*
Nc1nc(Nc2cccc(C(F)(F)F)c2)nc(C(F)(F)F)n1,17.0,39.3,41.8,44.1*,45.1,35.4*
COc1ccc(CCN2CC(C(=O)OCC(=O)NC(C)c3cccc(Cl)c3)CC2=O)cc1OC (stereo not given),7.0,13.3,1.7,2.5,13.5,.
O=C1/C(=C/c2ccccc2Cl)SC(=S)N1CCC(=O)N1CCCCC1CCO (stereo not given),11.1,29.0,48.8,46.4*,-3.3,28.5
O=CNn1cnc2c(oc3nc(-c4ccccc4)cc(-c4ccco4)c32)c1=O,17.7,16.2,-4.6,3.1,11.8,.
CCOC(=O)/C(=C\c1ccccc1)C(=O)c1cc(C(C)=O)c(Nc2ccccc2)s1,19.2,32.5,39.0,36.2,7.5,.
COc1ccc(S(=O)(=O)N2CCOCC2)cc1NC(=O)c1c(-c2ccccc2)noc1C,18.5,14.6,24.4,21.9,.,.
CCCCCCOc1ccc(N2C(=O)CC(N3CCN(CCN=CC4C(=O)CC(C)(C)CC4=O)CC3)C2=O)cc1 (stereo not given),25.2,21.7,19.5,43.3*,22.9,41.4*
O=C(Nc1ncc([N+](=O)[O-])s1)c1cccs1,20.2,21.5,31.7,42.8*!,53.6,38.0*
CCN(CC)C(=O)c1sc2nc(-c3cccs3)cc(-c3ccc(Cl)cc3)c2c1N,14.5,37.9,34.0,57.7*,-12.6,37.8*
Oc1ccccc1-c1n[nH]c(=S)n1Cc1ccccc1,7.9,16.2,4.5,4.7,19.2,.
CC(C)OC(=O)CSc1nnc(-c2cnccn2)n1-c1ccc(Cl)cc1,-2.8,10.5,25.0,41.4*,.,21.0
CCOC(=O)[C@H]1[C@H]2COc3ccc(Cl)cc3[C@@H]2N2C(=O)CN(Cc3ccco3)C(=O)[C@@]12C,-1.2,8.9,1.3,17.8,-9.6,.
COc1cccc(NC(=O)CCS(=O)(=O)c2cc3c(cc2Cl)NC(=O)CO3)c1,11.7,-0.4,-9.2,-1.7,0.3,.
COc1cccc(N(C(=O)c2nc3nccc(C)n3n2)c2nc3ccccc3s2)c1,5.3,18.1,31.0,48.1*,-17.0,23.8
Cc1cc(C)c2nc(C(F)(F)F)c(C#N)c(N)c2c1,25.2,29.7,11.2,41.6*,-6.5,20.4
O=[N+]([O-])/C(C(Cl)=C(Cl)Cl)=C(/Sc1ccccc1)N1CCCCC1,19.2,25.9,42.1,40.7*,-0.7,45.0*
COc1cc(OC)cc(-c2c(-c3ccc(F)cc3)c3cc(-c4ccc(SC)cc4)ccc3n2C)c1,9.3,-5.7,-4.3,-3.4,6.5,.
Cc1cc(C)c(COc2ccc(/C=N/n3c(C)n[nH]c3=S)cc2)c(C)c1,17.9,14.4,39.3,41.2*,-8.3,11.3
CCn1c(SCc2cccc(C)c2)nnc1-c1ccc(C)cc1,19.0,21.6,44.0,46.8*,.,29.7*
CCOC(=O)Cc1csc(NC(=O)c2cccs2)n1,28.4,3.5,15.6,-7.4,.,.
COc1ccc(C(C(=O)Nc2ccc(F)cc2)N(C(=O)Cn2nnc3ccccc32)C2CC2)cc1 (stereo not given),11.3,-6.9,-12.1,-6.3,-8.8,.
Cc1ccccc1C(=O)Nc1sc(C)c(C)c1C(=O)c1ccccc1,-2.3,-8.8,-10.3,14.4,-25.8,.
Cc1cc(Cl)ccc1Oc1ccccc1C(=O)CC#N,1.8,13.5,46.4,51.8*,8.4,38.5*
SMILES,NLRP3 yeast inh,TIM10 inh,tim23-1 inh,tim10-1 inh,PfHsp90 set2,tim10-1 conf
CCCNC(=S)Nc1ccc(Nc2ccccc2)cc1,24.6,1.0,24.8,42.4*,4.7,24.1
COc1cccc(-c2nn(-c3ccccc3)cc2CN(C)C(C)c2ccncn2)c1 (stereo not given),-16.5,16.1,33.0,43.8*,7.5,21.8
CCOC(=O)c1c(NC(=O)CSc2nnc(-c3ccco3)o2)sc(C)c1C,18.1,22.1,23.9,41.5*,-13.1,16.8
Cc1ccc(S(=O)(=O)N(C(=O)c2ccncc2)c2ccc(OC(=O)c3ccncc3)c3ccccc23)cc1,4.2,30.4,45.9,27.2,-17.5,.
CC(N=c1ccccn1C(=O)Nc1cccc(C(F)(F)F)c1)c1ccco1 (stereo not given),16.2,32.8,28.9,41.2*,.,32.7*
Cc1ccc(-n2nc3c(=O)n(CCCC(=O)NCCc4ccccc4C)nc(C)c3c2C)cc1,2.3,7.7,10.2,16.2,-11.1,.
COc1cc(C(c2c(C)[nH][nH]c2=O)c2c(C)[nH][nH]c2=O)ccc1OC(C)C,6.0,34.9,31.1,40.5*,12.6,41.5*
O=C(O)c1cc(-c2ccc(Cl)c(Cl)c2)n(-c2ccccc2)n1,0.4,14.0,10.9,12.0,-23.5,.
COCCCn1c(SCC(=O)Nc2ccc(NC(C)=O)cc2)nc2sc3c(c2c1=O)CCC3,16.5,-6.8,-17.1,-5.1,-12.8,.

# Source: PubChem BioAssay (several laboratories)
